# Pf Dd2 growth – Plasmodium falciparum Dd2 growth inhibition; P. falciparum Dd2 growth, SYBR Green, 72 h; Potency, µM (doses to about 28.9 µM), inactives show at the top dose activity, negative = inhibition, usual class: inhibitors; 4.3% of 120,000 active; active means well fitted inhibition curve with a large enough effect;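 further: plate controls were DMSO vehicle for no effect and reference drug for full effect; nearly all actives have a fitted effect of over 65% in size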
#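 Readout: SYBR Green fluorescence, 485 nm excitation, 535 nm emission, after ~16 h lysis at 37C. Before that, Dd2-infected red cells (2.5% hematocrit) grew 72 h with compound, 29 uM top final concentration.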
# * hit, by the source's call; i = inactive; [ ] = dose if it differs, or a comment. This is one part of a sample in which hits are shown more often than they occur. Potency means the concentration at half of the fitted maximal effect.
SMILES,Pf Dd2 growth
CC1=C[C@@H](CN2CCC(C(N)=O)CC2)[C@H](C(C)C)C[C@H]1Cc1nnc(-c2ccc(N(C)C)cc2)o1,3.5µM*
Cc1onc(-c2cnn(C)c2NCCc2ccccc2)c1C(=O)NCc1ccoc1,-21%[44.1 µM]
COc1ccc(CNC(=O)C[C@@H]2CCNC[C@@H]2Cc2cc(COc3ccccc3)on2)cc1OC,-19%
CN1[C@@H](CCC(=O)N2CCOCC2)CNC(=O)[C@@H]2[C@H]1CCN2Cc1cccc(OC(F)(F)F)c1,-11%
CC(C)c1ccc(N2C(=O)CSC23C(=O)N(Cc2ccccc2)c2ccccc23)cc1 (configuration not stated),i
O=[S+]([O-])(c1cccs1)N1CCCC2(CC(c3ccccn3)=NO2)C1 (configuration not stated),1%
Fc1ccc2nc([C@H]3CCN(Cc4cccs4)C3)[nH]c2c1,11µM*
O=C(NCc1ccc(Cl)cc1)C1CCCN(c2cnn(Cc3ccccc3)c(=O)c2)C1 (configuration not stated),11µM*
CC(C)CNC(=O)C1c2ccccc2C(=O)N(C2CCCC2)C12CCCC2 (configuration not stated),-26%
C[C@@]1(O)CCN(C(=O)CN)C[C@@H]1Cc1ccccc1,-6%
COCCC(=O)N[C@@H]1CN(Cc2ccccc2)C[C@H]1CO,4%
COc1ccc(N2CCN(CC(O)COc3ccc(C)c(C)c3)CC2)cc1 (configuration not stated),23%
O=C(c1cccs1)N1CCC(N[C@H](c2ccccc2)C2CC(O)C2)CC1 (some centres not stated),-18%
O=C1NCc2ccccc2CC12CCCN2Cc1ccc(F)cc1F (configuration not stated),0%
CC(C)NC(=O)c1cnc2c(c1)N(C(=O)Cc1ccc(C(C)C)cc1)CCC2,i
CCN(Cc1cccc2cnccc12)CC1CCCN(CCc2cccc(F)c2)C1 (configuration not stated),2.2µM*
CC(CCc1ccccc1)NC(=O)Cn1ncc2c3ccccc3n(Cc3cccc(Cl)c3)c2c1=O (configuration not stated),-5%
CC(C)c1nc2c(c(-c3ccc(O)cc3)n1)CCN(CC1CCCCC1)CC2,1.1µM*
Cc1nn2c(c1-c1ccccc1Oc1ccccc1)N(C(=O)Cc1ccc3c(c1)OCO3)CCC2,-9%
COC[C@H]1CCCN1Cc1nc(C2(O)CCN(C(=O)Nc3ccc(F)cc3)CC2)cs1,-21%
O=C(NCc1ccc(F)cc1)c1ccc2c(c1)CNCCO2,i
c1coc(CN[C@H]2CO[C@H]3[C@@H]2OC[C@@H]3n2nnnc2Oc2ccc(-n3cncn3)cc2)c1,27%
CC(=O)NCCCC(=O)N1Cc2ccccc2OC2(CCN(C(=O)N(C)C)CC2)C1,-4%
CCCN1CCN(CCCNC(=O)c2ccc3c(c2)sc2nc(-c4ccc(OC)cc4)cn23)CC1,1µM*
COc1ccc(NC(=O)N2CCc3nnc(C4CC4)n3CC2)cc1,4%
SMILES,Pf Dd2 growth
O=C(O)CCC1CCN(C(=O)c2ccccc2Cl)CC1,2%
O=C(CCC1CCCN(Cc2cc3c(cc2Cl)OCO3)C1)Nc1ccccc1F (configuration not stated),-25%
Cc1cnc(CC2CCN(C(=O)CCc3c[nH]c4ccccc34)C2)n1CC1CC1 (configuration not stated),i
COc1cc(CN2CCN(Cc3ccc(-n4cccn4)cc3C)CC2CCO)cc(OC)c1 (configuration not stated),-11%
O=C(c1ccccc1Cl)N1CCn2c(nn(-c3ccc(F)cc3)c2=O)C1,-10%[44.1 µM]
Cc1ccc(-c2nc(C3CC(=O)N(C4CCCCC4)C3)no2)cc1 (configuration not stated),55%
CC(=O)Nc1cccc2ccc(OCc3nnc(C(=O)N4CCC[C@@H]4c4ccc(Br)cc4)n3Cc3ccccc3)cc12,11µM*
O=C(NCCN1CCOCC1)C1c2ccccc2CC(=O)N1Cc1ccccc1 (configuration not stated),-21%
COCCNC(=O)C(NC(=O)c1cccc(OC)c1)C1CCN(C(=O)c2ccc(C)cc2)CC1 (configuration not stated),i
CCc1ccc(CNC(=O)c2cc3c(N4CCSCC4)nc(C)cn3n2)cc1,i
CC(=O)Nc1ccc(S(=O)(=O)Nc2nc3n(n2)C(c2ccccc2)C=C(c2ccc(Cl)cc2)N3)cc1 (configuration not stated),13%
COc1cc(C2c3c(oc4cc(C)c(C)cc4c3=O)C(=O)N2CCCN2CCOCC2)ccc1O (configuration not stated),12%
Cc1c(CC(=O)N2CCC(C#N)CC2)c2c(n1Cc1ccccc1)CCCC2=O,-22%
COc1ccc(CN2CCOc3nc(-c4ccc(O)c(F)c4)ncc3C2=O)cc1,i
CCc1ccc(C(=O)c2cn(CC(=O)Nc3ccc(OC)cc3OC)c3ccc(CC)cc3c2=O)cc1,i
COc1cccc(CNC(=O)c2ccc3oc(=O)n(Cc4ccccc4)c3c2)c1,9%
CCOC(=O)c1c(S(=O)(=O)N2CCCC(C(=O)Nc3cc(C)ccc3OC)C2)c(C)n(C)c1C (configuration not stated),29%
CC(C)c1ccc(CC(=O)N2CCCc3ncc(C(=O)Nc4ccccn4)cc32)cc1,7.9µM*
CC1CCC2(CC1)OCC(C(=O)NCc1ccccc1)N2C(=O)c1cccc(Cl)c1 (configuration not stated),i
CCOc1ccccc1NC(=O)Nc1cc2c(cc1N1CCCCC1)n(CC)c(=O)n2CC,11µM*
CC(C)CCN1CC2(CCCN(C(=O)CN3C(=O)CN(C)C3=O)C2)CCC1=O (configuration not stated),8%
COc1ccc(CCC2CCCN(S(=O)(=O)N(C)C)C2)cc1 (configuration not stated),-14%
Cc1cc(C)c2[nH]c(C(=O)NCc3nc(-c4ccccn4)no3)c(C)c2c1,-6%
Fc1cccc(-c2cnc(Nc3ccc(N4CCOCC4)cc3)c3c2CCO3)c1,i
O=C(Nc1ccc2c(N3CCCC3)ncnc2c1)c1cccc(F)c1,2µM*
SMILES,Pf Dd2 growth
O=C(c1cccc(O)c1)N1CCCC(CCc2cccc(C(F)(F)F)c2)C1 (configuration not stated),i
Cc1ccc(C)c(S(=O)(=O)c2cn(Cc3ccccc3)c3cc(N4CCCC4)c(F)cc3c2=O)c1,10µM*
Cc1nc(N2CCCC2)c2c(C(=O)N3CCN(c4ccccc4)CC3)c(C)oc2n1,-16%
CCn1ccc(C(=O)N2C[C@@H]3CCCN4CCC[C@@H]([C@H]34)[C@H]2CCCC(=O)NCC2CC2)n1,-8%
Cc1ccc(Cl)cc1N1CCN(C(=O)c2ccc3c(c2)N(Cc2ccc(F)cc2)CCS3)CC1,7.9µM*
Cc1cc(C)c(NC(=O)Nc2csc3c2CCCC3)c(C)c1,86%[5.79 µM]
COc1ccc(CNC(=O)C2(c3ccc(NS(C)(=O)=O)cc3)CCCCC2)cc1,i
CCCCN1C(=O)c2ccccc2C(C(=O)NC(C)C)C12CCCCC2 (configuration not stated),-23%
Cc1ccc(N2CCN(S(=O)(=O)c3cc(Br)cc4c3N(C(=O)C3CC3)CC4)CC2C)cc1 (configuration not stated),i
COc1ccc(NC(=O)c2cnc3c(c2)N(C(=O)Cc2cccc(C(F)(F)F)c2)CCC3)cn1,-25%
